Source: PubChem BioAssay (EPA / NIEHS)
The source made the active and inactive calls. The calls were made as follows: active = hit-call score of the fitted dose curve at least 0.9, where 1 is the maximum; inactive = score below 0.9.

What was measured:
[1] = target: Transcription factor E2F1 (Homo sapiens) (UniProt Q01094); test: ATG_E2F_CIS: Attagene CIS-FACTORIAL HepG2 Assay for human E2F Transcription Factor 1 (AID 2282935); details: HepG2 Attagene cis-reporter, E2F reporter RNA transcripts; actives raise or lower the signal
Transcription factor E2F1 (Homo sapiens), sequence (Q01094 whole entry, looked up): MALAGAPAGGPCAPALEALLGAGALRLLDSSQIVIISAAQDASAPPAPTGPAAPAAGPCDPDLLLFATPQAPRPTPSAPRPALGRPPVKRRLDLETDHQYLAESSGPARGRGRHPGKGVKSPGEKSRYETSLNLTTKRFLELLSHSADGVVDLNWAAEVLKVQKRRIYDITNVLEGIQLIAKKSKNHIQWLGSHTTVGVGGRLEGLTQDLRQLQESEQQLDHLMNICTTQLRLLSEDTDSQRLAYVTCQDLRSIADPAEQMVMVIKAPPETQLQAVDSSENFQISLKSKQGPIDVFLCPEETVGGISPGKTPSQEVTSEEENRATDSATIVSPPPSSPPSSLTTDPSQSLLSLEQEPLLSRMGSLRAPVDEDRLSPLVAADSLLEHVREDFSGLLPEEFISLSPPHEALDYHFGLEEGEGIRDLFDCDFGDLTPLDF
In short: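 Gain or loss of reporter transcript, fitted against DMSO, reflects E2F1-driven transcription. Transiently transfected HepG2 dosed 24 h before RNA isolation. Quantified by fluorescent RT-PCR products separated by capillary electrophoresis.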

[2] = ATG_E_Box_CIS: Attagene CIS-FACTORIAL HepG2 Assay for human Enhancer Box (E-box) (AID 2282936); details: HepG2 E-box cis-reporter transcription, actives raise or lower the signal
In short: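 E-box-driven reporter transcripts measured in transiently transfected HepG2 after 24 h exposure: RNA reverse-transcribed, PCR-amplified, fluorescently labelled, digested and resolved by capillary electrophoresis. Gain or loss relative to DMSO.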

[3] = ATG_M_61_CIS: Attagene CIS-FACTORIAL HepG2 Assay for M61 Transcription Factor (Internal Marker) (AID 2282937); details: HepG2 Attagene CIS-FACTORIAL M61 internal marker reporter; actives raise or lower the signal
In short: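 HepG2 cells transiently transfected with cis-element-driven multiple reporter transcription units, dosed for 24 h. Reporter mRNA measured by RT-PCR, 6-FAM primer-extension labelling, HpaI digestion and capillary electrophoresis; bidirectional fit versus DMSO baseline.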

[4] = ATG_EGR_CIS: Attagene CIS-FACTORIAL HepG2 Assay for human Early Growth Response 1 (EGR1) (AID 2282938); details: HepG2 Attagene CIS-FACTORIAL EGR reporter mRNA; actives raise or lower the signal
In short: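 HepG2 cells transiently transfected with cis-promoter-driven multiplexed reporter transcription units; reporter mRNA measured 24 h after compound dosing by RT-PCR, 6-FAM primer extension, HpaI digestion and capillary electrophoresis. Bidirectional fit versus DMSO baseline.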

[5] = ATG_ERE_CIS: Attagene CIS-FACTORIAL HepG2 Assay for Estrogen Response Element (ERE) (AID 2282940); details: HepG2 ERE cis-reporter, Attagene RNA transcript; actives raise or lower the signal
In short: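 After 24 h compound treatment, RNA from transfected HepG2 cells was reverse-transcribed, reporter cDNA PCR-amplified, FAM-labelled, HpaI-cut and resolved by capillary electrophoresis. ERE-driven cis reporter transcripts reflect endogenous factors; gain or loss scored against DMSO.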

[6] = ATG_Ets_CIS: Attagene CIS-FACTORIAL HepG2 Assay for human Erythroblast Transformation Specific (ETS) (AID 2282941); details: HepG2 ETS cis-reporter transcription, actives raise or lower the signal
In short: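 Cis-regulated reporter mRNA induction in HepG2 (transient transfection), 24 h exposure, RT-PCR plus capillary electrophoresis detection; DMSO serves as negative control and baseline.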

[7] = target: Hepatocyte nuclear factor 3-beta (Homo sapiens) (UniProt Q9Y261); test: ATG_FoxA2_CIS: Attagene CIS-FACTORIAL HepG2 Assay for human Forkhead box A2 (FOXA2) (AID 2282942); details: HepG2 cis-reporter transcription factor activity, 24 h; actives raise or lower the signal
Hepatocyte nuclear factor 3-beta (Homo sapiens), sequence (Q9Y261 whole entry, looked up): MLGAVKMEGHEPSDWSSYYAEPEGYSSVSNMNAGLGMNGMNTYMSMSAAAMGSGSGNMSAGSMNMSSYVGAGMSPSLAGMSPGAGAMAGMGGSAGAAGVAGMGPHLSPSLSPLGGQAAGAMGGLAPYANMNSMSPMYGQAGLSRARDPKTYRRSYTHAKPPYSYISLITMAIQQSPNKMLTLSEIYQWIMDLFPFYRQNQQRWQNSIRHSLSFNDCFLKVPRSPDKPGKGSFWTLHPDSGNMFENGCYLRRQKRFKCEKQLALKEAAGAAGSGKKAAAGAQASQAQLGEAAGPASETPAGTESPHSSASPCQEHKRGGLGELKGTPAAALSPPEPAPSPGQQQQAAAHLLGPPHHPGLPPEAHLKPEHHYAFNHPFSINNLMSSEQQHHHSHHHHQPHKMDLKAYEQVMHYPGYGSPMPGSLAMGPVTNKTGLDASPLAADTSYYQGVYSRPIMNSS
In short: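 HepG2 cells transiently transfected with multiple cis-regulated reporter transcription units, dosed for 24 h. Reporter mRNA measured by RT-PCR, 6-FAM labelling, HpaI digestion and capillary electrophoresis; bidirectional fitting against DMSO baseline.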

[8] = ATG_FoxO_CIS: Attagene CIS-FACTORIAL HepG2 Assay for human Forkhead box O (FoxO) (AID 2282943); details: HepG2 Attagene cis-reporter, FoxO element, mRNA; actives raise or lower the signal
In short: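 HepG2, transient MRTU transfection (cis element, endogenous TFs). Dose 24 h. TriZol RNA → oligo(dT) RT → PCR → 6-FAM primer extension → HpaI cut → CE. Gain/loss vs DMSO.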

[9] = ATG_GLI_CIS: Attagene CIS-FACTORIAL HepG2 Assay for human Zinc Finger Protein GLI1 (AID 2282945); details: HepG2, Attagene cis-factorial reporter mRNA, GLI element; actives raise or lower the signal
In short: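 Bidirectional curve fits relative to DMSO, using reporter mRNA levels from RT-PCR plus capillary electrophoresis. Cells were HepG2 transiently carrying cis-regulated reporter constructs, harvested 24 h after dosing.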

[10] = ATG_ISRE_CIS: Attagene CIS-FACTORIAL HepG2 Assay for human Interferon Regulatory Factor 1 (IRF1) binding to an Interferon-Stimulated Response Element (ISRE) (AID 2282948); details: HepG2 ISRE cis-reporter (Attagene), mRNA transcription readout; actives raise or lower the signal
In short: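 Multiplexed mRNA reporter readout in human liver HepG2 cells: cis-element-driven reporters transfected, compound added for 24 h, transcripts amplified, fluorescently labelled and sized by capillary electrophoresis; curve fitting bidirectional against DMSO.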

[11] = ATG_M_32_CIS: Attagene CIS-FACTORIAL HepG2 Assay for M32 Transcription Factor (Internal Marker) (AID 2282949); details: HepG2 Attagene cis-factorial M32 reporter, mRNA; actives raise or lower the signal;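 also: background control marker of the multiplexed CIS panel rather than a real target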
In short: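 HepG2 transfectants (cis-regulated reporter transcription units) dosed 24 h. Reporter mRNA by RT-PCR plus CE, analysed as gain or loss relative to DMSO.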

[12] = ATG_M_06_CIS: Attagene CIS-FACTORIAL HepG2 Assay for M06 Transcription Factor (Internal Marker) (AID 2282950); details: HepG2 Attagene CIS-FACTORIAL M06 internal marker reporter; actives raise or lower the signal
In short: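 Serves as a background control readout. Transfected HepG2 exposed to compounds for 24 h, then reporter transcripts quantified by fluorescent RT-PCR and capillary electrophoresis. Both directions fitted against DMSO baseline.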

[13] = target: Hepatocyte nuclear factor 6 (Homo sapiens) (UniProt Q9UBC0); test: ATG_HNF6_CIS: Attagene CIS-FACTORIAL HepG2 Assay for human Hepatocyte Nuclear Factor 6 (HNF6) (AID 2282952); details: HepG2 Attagene cis-factorial HNF6 reporter transcription; actives raise or lower the signal
Hepatocyte nuclear factor 6 (Homo sapiens), sequence (Q9UBC0 whole entry, looked up, the tested form may be a part): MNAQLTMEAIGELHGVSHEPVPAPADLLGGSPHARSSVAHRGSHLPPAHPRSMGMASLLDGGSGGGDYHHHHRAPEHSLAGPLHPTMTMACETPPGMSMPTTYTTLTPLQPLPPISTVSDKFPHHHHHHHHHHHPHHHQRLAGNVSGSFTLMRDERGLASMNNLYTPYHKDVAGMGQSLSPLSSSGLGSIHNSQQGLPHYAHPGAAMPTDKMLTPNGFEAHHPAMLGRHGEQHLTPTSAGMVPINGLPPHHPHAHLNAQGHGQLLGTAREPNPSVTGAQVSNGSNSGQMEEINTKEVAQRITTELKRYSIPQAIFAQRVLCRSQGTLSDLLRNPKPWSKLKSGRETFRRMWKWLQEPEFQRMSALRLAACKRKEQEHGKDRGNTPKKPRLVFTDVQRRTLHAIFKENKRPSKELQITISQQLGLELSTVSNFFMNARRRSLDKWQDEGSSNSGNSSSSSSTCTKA
In short: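 First, HepG2 cells were transfected with the multiplexed cis reporter library and dosed with chemical for 24 h. Next, RNA was reverse-transcribed, PCR-amplified and fluorescently labelled. Finally, HpaI-digested fragments were read by capillary electrophoresis.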

[14] = target: Heat shock factor protein 1 (Homo sapiens) (UniProt Q00613); test: ATG_HSE_CIS: Attagene CIS-FACTORIAL HepG2 Assay for human Heat Shock Transcription Factor 1 (HSE) (AID 2282953); details: HepG2 HSE cis-reporter, Attagene RNA transcription; actives raise or lower the signal
Heat shock factor protein 1 (Homo sapiens), sequence (Q00613 whole entry, looked up): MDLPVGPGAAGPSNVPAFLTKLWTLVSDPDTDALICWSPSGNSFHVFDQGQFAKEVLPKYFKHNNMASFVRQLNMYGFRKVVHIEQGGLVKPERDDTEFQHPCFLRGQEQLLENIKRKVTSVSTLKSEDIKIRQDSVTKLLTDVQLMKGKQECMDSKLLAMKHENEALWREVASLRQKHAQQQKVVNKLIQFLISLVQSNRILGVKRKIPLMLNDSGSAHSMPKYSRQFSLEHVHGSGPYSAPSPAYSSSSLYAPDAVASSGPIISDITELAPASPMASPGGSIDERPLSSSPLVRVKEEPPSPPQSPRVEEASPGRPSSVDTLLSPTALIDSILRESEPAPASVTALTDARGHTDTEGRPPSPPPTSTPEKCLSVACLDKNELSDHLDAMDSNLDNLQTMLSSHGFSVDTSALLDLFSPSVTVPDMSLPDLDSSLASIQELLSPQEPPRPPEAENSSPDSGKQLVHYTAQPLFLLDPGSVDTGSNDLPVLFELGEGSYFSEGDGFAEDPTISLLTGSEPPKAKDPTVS
In short: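 Endogenous transcription factor activity in transiently transfected HepG2, read as reporter mRNA by RT-PCR with fluorescent capillary electrophoresis after 24 h. Gain or loss of signal fitted versus DMSO baseline.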

[15] = ATG_MRE_CIS: Attagene CIS-FACTORIAL HepG2 Assay for human Metal Responsive Element (MRE) (AID 2282954); details: HepG2 MRE cis-reporter transcription, Attagene multiplex; actives raise or lower the signal
In short: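 Endogenous MRE-dependent transcription read as reporter mRNA in transiently transfected human HepG2 cells at 24 h. RNA reverse-transcribed, PCR-amplified, labelled and resolved by capillary electrophoresis; gain or loss relative to DMSO.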

[16] = ATG_M_19_CIS: Attagene CIS-FACTORIAL HepG2 Assay for M19 Transcription Factor (Internal Marker) (AID 2282939); details: HepG2 Attagene CIS-FACTORIAL M19 internal marker reporter; actives raise or lower the signal
In short: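 Internal marker readout, fitted in both directions against DMSO, from HepG2 cells carrying transfected cis-element reporter constructs; RT-PCR and capillary electrophoresis of reporter mRNA after 24 h exposure.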

[17] = ATG_GATA_CIS: Attagene CIS-FACTORIAL HepG2 Assay for human GATA Binding Protein (AID 2282944); details: HepG2 GATA cis-element reporter, Attagene multiplex mRNA; actives raise or lower the signal
In short: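 Reporter transcripts from a GATA cis-regulated unit, among multiplexed reporters in transfected HepG2 cells, were measured by RT-PCR with capillary electrophoresis after 24 h dosing. Induction or loss scored relative to DMSO.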

[18] = ATG_GRE_CIS: Attagene CIS-FACTORIAL HepG2 Assay for human Glucocorticoid Response Elements (GRE) (AID 2282947); details: HepG2 GRE cis-reporter, Attagene multiplex mRNA; actives raise or lower the signal
In short: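 Reporter transcripts read by RT-PCR with capillary electrophoresis fluorescence after a 24 h chemical exposure of HepG2 cells transiently transfected with multiple cis-element reporter units. Gain or loss fitted against DMSO.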

[19] = target: Hypoxia-inducible factor 1-alpha (Homo sapiens) (UniProt Q16665); test: ATG_HIF1a_CIS: Attagene CIS-FACTORIAL HepG2 Assay for human Hypoxia Inducible Factor 1 (HIF1A) (AID 2282951); details: HepG2 Attagene cis-factorial HIF1a reporter transcription; actives raise or lower the signal
Hypoxia-inducible factor 1-alpha (Homo sapiens), sequence (Q16665 whole entry, looked up): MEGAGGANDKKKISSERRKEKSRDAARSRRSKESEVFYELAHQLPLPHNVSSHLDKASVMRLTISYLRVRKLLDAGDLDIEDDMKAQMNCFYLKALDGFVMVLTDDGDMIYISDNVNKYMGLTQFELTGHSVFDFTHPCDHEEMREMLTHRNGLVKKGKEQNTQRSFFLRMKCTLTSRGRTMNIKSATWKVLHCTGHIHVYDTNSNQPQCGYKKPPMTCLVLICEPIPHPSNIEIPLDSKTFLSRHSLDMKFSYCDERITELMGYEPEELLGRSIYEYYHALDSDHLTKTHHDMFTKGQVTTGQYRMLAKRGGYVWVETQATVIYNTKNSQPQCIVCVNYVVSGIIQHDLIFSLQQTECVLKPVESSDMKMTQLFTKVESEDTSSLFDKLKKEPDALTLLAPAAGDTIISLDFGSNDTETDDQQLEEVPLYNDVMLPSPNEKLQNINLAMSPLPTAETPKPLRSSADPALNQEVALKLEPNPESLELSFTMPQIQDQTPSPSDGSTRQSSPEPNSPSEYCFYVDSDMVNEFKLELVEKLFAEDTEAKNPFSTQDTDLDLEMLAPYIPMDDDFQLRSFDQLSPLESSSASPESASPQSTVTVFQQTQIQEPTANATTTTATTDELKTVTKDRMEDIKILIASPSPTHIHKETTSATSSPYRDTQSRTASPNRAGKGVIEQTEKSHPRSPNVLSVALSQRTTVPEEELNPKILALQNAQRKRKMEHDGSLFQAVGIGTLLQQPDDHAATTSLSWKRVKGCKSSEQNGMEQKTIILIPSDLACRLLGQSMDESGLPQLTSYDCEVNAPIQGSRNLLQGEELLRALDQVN
In short: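 HepG2 cells transiently transfected with multiplexed cis-promoter reporter units; reporter mRNA read 24 h after dosing by RT-PCR, 6-FAM primer-extension labelling, HpaI digestion and capillary electrophoresis. Bidirectional fit versus DMSO baseline.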

Structure (SMILES)	outcome [1]	outcome [2]	outcome [3]	outcome [4]	outcome [5]	outcome [6]	outcome [7]	outcome [8]	outcome [9]	outcome [10]	outcome [11]	outcome [12]	outcome [13]	outcome [14]	outcome [15]	outcome [16]	outcome [17]	outcome [18]	outcome [19]	AC50 [5]
CNC(=O)N(C)c1nnc(C(C)(C)C)s1	inactive	inactive	inactive	inactive	inactive	inactive	inactive	inactive	inactive	inactive	inactive	inactive	inactive	inactive	inactive	–	–	–	–	–
CCCC(=NOCC)C1=C(O)CC(CC(C)SCC)CC1=O (configuration not stated)	inactive	inactive	inactive	inactive	inactive	inactive	inactive	inactive	inactive	inactive	inactive	inactive	inactive	inactive	inactive	inactive	inactive	inactive	inactive	–
CC(C)NC(=O)N1CC(=O)N(c2cc(Cl)cc(Cl)c2)C1=O	inactive	inactive	inactive	inactive	–	inactive	inactive	inactive	inactive	inactive	inactive	inactive	inactive	–	inactive	–	–	–	inactive	20.6 µM (active)
C=CCOC(=O)C(C)(C)OC(=O)c1cc(-n2c(=O)cc(C(F)(F)F)n(C)c2=O)ccc1Cl	inactive	inactive	inactive	inactive	inactive	inactive	inactive	inactive	inactive	inactive	inactive	inactive	inactive	inactive	inactive	–	inactive	inactive	inactive	–
